HT1080 IDH1KD tx: kills HT-1080 cells with IDH1 knockdown; AID 686971; HT-1080 IDH1 knockdown viability, ATP luminescence, 48 h; hit rate 2% among 360,000; Potency, µM (top dose mostly 46.1 µM), for inactives: at the top dose activity, negative = toxicity, hits mostly cytotoxic;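 further: potency means the concentration at half of the fitted maximal effect; 0% = DMSO wells and -100% = cell-free medium wells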
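After a 2 h attachment period, IDH1KD HT-1080 cells took pin-transferred compound for 48 h at 37 °C; ATP-based luminescence after 10 min room-temperature reagent incubation reported viability.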
DT40 TDP1 no CPT: qHTS for Inhibitors of human tyrosyl-DNA phosphodiesterase 1 (TDP1): qHTS in cells in absence of CPT; Potency, µM (series often up to 46.2 µM), without a hit: top-dose activity change, negative = growth inhibition, usual class: inhibitors; hit rate 15% among 420,000; DT40 Tdp1-/- hTDP1 cells, no CPT, ATP luminescence, 48 h; further: potency means the concentration at half of the fitted maximal effect; nearly all actives have a fitted effect of over 55% in size
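Stably hTDP1-transfected Tdp1-null chicken DT40 cells were treated with library compounds minus camptothecin and grown for at least 48 hr at 37 °C, after which cellular ATP was quantified by luminescence.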
HT1080-NT tox: kills 2HG-producing HT-1080-NT fibrosarcoma cells; HT-1080-NT fibrosarcoma viability, CellTiter-Glo ATP luminescence, 48 h; hit rate 1.6% among 360,000; Potency, µM (top dose mostly 46.1 µM), without a hit: at the top dose activity, negative = less viability, usual class: cytotoxic; AID 686970;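 further: NT is the 2HG producing partner of a matched IDH1 knockdown line; potency means the concentration at half of the fitted maximal effect; 0% = DMSO-treated cells and -100% = media-only wells without cells; nearly all actives have a fitted effect of over 55% in size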
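Compounds were tested in concentration-response format on HT-1080-NT cells for 48 hours at 37 degrees C. Cell viability came from CellTiter-Glo luminescence; curves were classified by r2, response magnitude and activity.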
DT40 TDP1 CPT: DT40-hTDP1 cell growth loss with CPT; chicken DT40 Tdp1-/-;hTDP1 cells + 20 nM CPT, ATP luminescence, 48 h; Potency, µM (doses to about 46.2 µM), for the others: top-dose activity change, negative = growth inhibition, actives largely listed as inhibitors; hit rate 12% among 420,000; AID 686979; further: potency means the concentration at half of the fitted maximal effect; nearly all actives have a fitted effect of over 55% in size
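Chicken DT40 Tdp1-/- cells stably complemented with human TDP1 were seeded at 400 cells/well in medium containing 20 nM camptothecin, exposed to pin-transferred compounds, and grown at 37 °C for at least 48 hr. Viability was read as ATP luminescence.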
IL1B secr inh: blocks inflammasome-driven IL-1 beta release | activity change, % at 57.5 µM | hit rate 4.7% among 360,000 | THP-1 LPS/ATP IL-1B secretion, AlphaLISA, 16 h; hits give low values; in the data active means activity change below about -50%; inconclusive means mostly about -30% to -49%
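THP-1 cells pretreated 1 hr with compounds (up to 57.5 uM final), then stimulated with LPS (250 ng/mL final) plus ATP (1.25 mM final); secreted IL-1B measured by AlphaLISA after 16 hr, decreased signal indicating inhibition.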
Starred values were filed as active, the others as inactive; i = inactive; ? = inconclusive; . = not tested or not shown; [ ] = remark or other dose. The list is not random: actives were taken first. Their share in the collection is about 19%. Unless noted, the call rests on the fitted dose curve; in most records, active means well fitted curve in the direction sought with a large enough effect; inconclusive means small, poorly fitted or top-dose-only effect, or another doubt; inactive means no such curve, though single readings can be large; an effect the other way counts as inactive or inconclusive. Unless noted, on the % scale 0 is the no-effect control and ±100 the full control effect.

SMILES	HT1080 IDH1KD tx	DT40 TDP1 no CPT	HT1080-NT tox	DT40 TDP1 CPT	IL1B secr inh
O=C(NNC(=O)c1c(O)c2ccccc2[nH]c1=O)c1ccccc1Br	-4%	?	-6%	?	-13
O=C(O)CC/C(=C\c1ccc(Cl)c([N+](=O)[O-])c1)c1nc2ccccc2s1	-1%	-1%	-4%	?	17
O=C(CCN1C(=O)/C(=C/c2ccccc2Cl)SC1=S)NC1C=CS(=O)(=O)C1 (stereo unspecified)	-1%	23µM*	-4%	18µM*	-63*
c1ccc2c(c1)COC(CN1CCCCC1)OC2	1%	-14%	3%	1%	-14
Cc1cccc(Oc2ncc(-c3ccc(Cl)cc3)cn2)c1C	-21%	21µM*	-15%	?	-25
O=C(N/N=C/c1c(O)ccc2ccccc12)c1[nH]ncc1Br	?	4.6µM*	?	2.6µM*	99
Cc1c(NC(=O)C2CCCCC2)cc(C(=O)N2CCOCC2)cc1[N+](=O)[O-]	1%	9%	1%	-7%	12
CCN(CC)Cc1cc(Oc2ccc(O)c(CN(CC)CC)c2)ccc1O	11%	23µM*	-4%	21µM*	-72*
Cc1nc(N2CCN(c3ccc(Cl)cc3)CC2)[nH]c(=O)c1C	1%	-5%	0%	-18%	-8
COc1ccc(OC)c(NC(=O)c2c(NCc3ccc(OC)c(OC)c3)sc3c2CCC3)c1	.	16µM*	.	15µM*	.
O=C(CN(c1ccc(F)cc1)S(=O)(=O)c1ccccc1)NC1CC2CCC1C2 (stereo unspecified)	3%	-21%	-2%	-8%	?
CCc1cccc(N2C(=O)N(CC(=O)NCc3cccc(OC)c3OC)c3ccccc3S2(=O)=O)c1	.	?	.	13µM*	.
COc1cc(OC)c(NC(=O)C2CCCN(c3ncnc4c3nc3n4CCCCC3)C2)cc1Cl (stereo unspecified)	.	15µM*	.	?	.
CCCNS(=O)(=O)c1cc(-c2nn3c(C)nnc3c3ccccc23)ccc1C	.	18µM*	.	?	.
Oc1cccc(C2c3[nH]c4ccccc4c3CCN2Cc2ccoc2)c1 (stereo unspecified)	-3%	-25%	1%	-26%	-4
COc1ccc(COn2nnc3ccc(S(=O)(=O)N4CCOCC4)cc32)cc1F	-5%	-23%	-8%	-28%	-12
COc1ccccc1NC(=O)Nc1nc(CC(=O)NC2CCCC2)cs1	-3%	16µM*	7%	?	-8
COc1ccc(COC(=O)N/N=C/c2cccs2)cc1	9%	-11%	-8%	-18%	?
COc1ccc(/C=C2\SC(=S)N(CCCC(=O)N3CCN(C)CC3)C2=O)cc1OC	0%	-10%	3%	-25%	15
CCOc1ccc(NC(=S)NC(=O)c2cccnc2)c([N+](=O)[O-])c1	2%	-1%	-4%	4%	9
C[C@H]1CN([C@@H](C)CO)S(=O)(=O)c2ccc(Br)cc2O[C@H]1CN(C)Cc1ccccc1F	-11%	23µM*	-14%	16µM*	?
COc1ccc(C(C)(C)C)cc1NC(=O)C1CC(=O)N(C2CCCC2)C1 (stereo unspecified)	9%	-25%	9%	?	-13
Cc1nnc(Sc2cc(C(=O)NC3CC3)c3ccccc3n2)s1	6%	7.3µM*	11%	?	-6
CC(=O)c1cccc(NC(=O)c2cc(-c3ccco3)nc3ccccc23)c1	-12%	18µM*	-5%	13µM*	6
O=C(CNc1ccc2ccccc2c1)N/N=C/c1ccc([N+](=O)[O-])o1	?	21µM*	?	15µM*	-9
SMILES	HT1080 IDH1KD tx	DT40 TDP1 no CPT	HT1080-NT tox	DT40 TDP1 CPT	IL1B secr inh
CCOc1ccc2nc(N3CCCC(C(=O)NCC4CCCO4)C3)sc2c1 (stereo unspecified)	0%	-16%	-9%	-27%	-2
COc1cc2c(cc1OC)-c1nnc(-c3cccs3)n1C1(CCCC1)C2	0%	21µM*	0%	21µM*	2
COc1cc(OC)cc(-c2cc3nc(C)c(CCC(=O)NC(C)CCc4ccco4)c(C)n3n2)c1 (stereo unspecified)	-2%	16µM*	0%	?	-21
COc1ccc2nc3c(cc2c1)c(NC(=O)CC(C)C)nn3CC(C)C	-2%	-19%	1%	-11%	129
COc1cccc2c3c(c(C)nc12)CCN3c1ccccc1	?	15µM*	?	?	-93*
Nc1cc2nsnc2cc1Br	?	5.8µM*	-18%	5.8µM*	-4
CN(/N=C/c1ccc(N(C)C)cc1)C1=NS(=O)(=O)c2ccccc21	?	?	?	4.1µM*	-12
CC1(C)Cc2ccccc2-c2nnc(SCC(=O)Nc3ccc4c(c3)OCO4)n21	-2%	?	1%	16µM*	?
O=C(N/N=C/c1ccc(O)cc1)c1csc2c1CCCC2	-18%	?	-17%	16%	-62*
Cc1ccc([N+](=O)[O-])cc1N=C1C(=O)Nc2ccccc21	?	-30%	-29%	-20%	-89*
COc1ccccc1NC(=O)Cn1c(=O)n(-c2ccccc2Cl)c(=O)c2sc3ccccc3c21	.	10µM*	.	?	.
C=CCn1c(=O)[nH]c2cc(C(=O)N3CCN(c4ccc(C(C)=O)cc4)CC3)ccc2c1=O	?	16µM*	-30%	21µM*	-7
CC(=O)c1cc(-c2nc3ccccc3n2C)n(C)c1	22%	5%	28%	2%	-2
CCOCCOC(=O)C1=C(C)NC2=C(C(=O)CC(c3cccs3)C2)C1c1ccsc1 (stereo unspecified)	-28%	?	?	?	-20
Cc1ccccc1N(CC(=O)Nc1ccc(S(=O)(=O)N2CCOCC2)cc1)S(C)(=O)=O	-10%	-31%	-12%	0%	-4
O=C(NCCc1ccc(C(F)(F)F)cc1)C1CC(=O)N(Cc2ccccc2)C1 (stereo unspecified)	-6%	-1%	8%[9.24 µM]	-23%	19
Cc1ccc(-n2ncc3c(N4CCN(CCO)CC4)ncnc32)cc1Cl	.	?	.	12µM*	.
COc1ccccc1N(C)S(=O)(=O)c1ccc(C(=O)Nc2nc(C)cs2)cc1	-9%	0.65µM*	-1%	1.5µM*	-17
Cn1cccc1C(=O)N1CCC2(CCCN(c3ncccn3)C2)CC1	.	0.65µM*	.	?	.
O=S(=O)(c1ccc2c(c1)OCCO2)N1CCN(c2nc(-c3cccs3)nc3ccccc23)CC1	18%	?	6%	?	.
CCCCNC(=O)C1CCN(c2nc3ccc(C)cc3[nH]2)CC1	.	-21%	.	-26%	.
COc1ccccc1N(C)S(=O)(=O)c1ccc(C(=O)NCc2ccc3c(c2)OCO3)cc1	-2%	23µM*	-20%	-14%	1
